Results: ChEMBL document CHEMBL1961873, “Compounds: GSK PKIS; Assays: Nanosyn kinase panel” (2012)
Where “and” joins values, the source holds several entries; their conditions need not be identical. Identical values can stand only once.

What was measured:
[1] = target: Dual specificity protein kinase CLK3 (Homo sapiens) (UniProt P49761); conditions: at 1 µM;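 also: each value is the mean inhibition of CLK3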
[2] = target: Dual specificity tyrosine-phosphorylation-regulated kinase 1A (Homo sapiens) (UniProt Q13627); conditions: at 0.1 µM
[3] = target: Dual specificity tyrosine-phosphorylation-regulated kinase 1A (Homo sapiens) (UniProt Q13627); conditions: at 1 µM
[4] = target: Dual specificity tyrosine-phosphorylation-regulated kinase 1B (Homo sapiens) (UniProt Q9Y463); conditions: at 0.1 µM
Chain of Dual specificity tyrosine-phosphorylation-regulated kinase 1B (Homo sapiens) (Q9Y463 whole entry, looked up): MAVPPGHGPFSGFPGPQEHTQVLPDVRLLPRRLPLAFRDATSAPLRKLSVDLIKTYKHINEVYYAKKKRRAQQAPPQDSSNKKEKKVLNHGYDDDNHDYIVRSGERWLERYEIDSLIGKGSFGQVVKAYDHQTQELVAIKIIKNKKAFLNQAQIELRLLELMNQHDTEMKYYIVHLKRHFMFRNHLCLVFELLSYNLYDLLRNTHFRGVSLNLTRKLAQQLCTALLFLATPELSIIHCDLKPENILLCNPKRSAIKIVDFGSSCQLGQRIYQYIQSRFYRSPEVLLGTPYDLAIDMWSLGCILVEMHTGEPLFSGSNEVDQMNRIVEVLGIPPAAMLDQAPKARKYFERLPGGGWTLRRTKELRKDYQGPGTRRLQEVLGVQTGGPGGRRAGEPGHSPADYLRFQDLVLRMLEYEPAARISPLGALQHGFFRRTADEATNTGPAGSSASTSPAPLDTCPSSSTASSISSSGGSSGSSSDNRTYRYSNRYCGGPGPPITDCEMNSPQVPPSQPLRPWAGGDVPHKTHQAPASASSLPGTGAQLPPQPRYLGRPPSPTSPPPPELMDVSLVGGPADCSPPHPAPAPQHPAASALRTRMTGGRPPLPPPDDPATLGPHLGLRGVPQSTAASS

[5] = target: Dual specificity tyrosine-phosphorylation-regulated kinase 1B (Homo sapiens) (UniProt Q9Y463); conditions: at 1 µM
[6] = target: T1, Dual specificity tyrosine-phosphorylation-regulated kinase 2 (Homo sapiens) (UniProt Q92630); conditions: at 0.1 µM
T1 sequence (whole entry): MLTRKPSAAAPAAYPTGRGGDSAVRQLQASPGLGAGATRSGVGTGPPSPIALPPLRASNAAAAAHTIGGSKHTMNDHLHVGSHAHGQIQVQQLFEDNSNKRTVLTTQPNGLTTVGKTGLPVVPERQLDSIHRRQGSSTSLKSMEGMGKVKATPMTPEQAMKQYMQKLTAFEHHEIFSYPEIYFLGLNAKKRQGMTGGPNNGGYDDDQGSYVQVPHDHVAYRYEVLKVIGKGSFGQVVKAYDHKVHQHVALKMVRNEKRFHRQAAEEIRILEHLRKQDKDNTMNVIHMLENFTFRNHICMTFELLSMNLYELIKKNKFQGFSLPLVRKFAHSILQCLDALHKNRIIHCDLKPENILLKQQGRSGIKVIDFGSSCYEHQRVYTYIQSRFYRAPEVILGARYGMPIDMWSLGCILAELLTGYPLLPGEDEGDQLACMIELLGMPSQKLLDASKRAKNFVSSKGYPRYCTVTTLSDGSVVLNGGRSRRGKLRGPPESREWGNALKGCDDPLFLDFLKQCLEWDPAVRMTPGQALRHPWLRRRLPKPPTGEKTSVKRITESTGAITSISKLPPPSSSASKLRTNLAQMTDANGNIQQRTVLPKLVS

[7] = target: T1, Dual specificity tyrosine-phosphorylation-regulated kinase 2 (Homo sapiens); conditions: at 1 µM
[8] = target: Glycogen synthase kinase-3 alpha (Homo sapiens) (UniProt P49840); conditions: at 0.1 µM
Chain of Glycogen synthase kinase-3 alpha (Homo sapiens) (P49840 2-483 limits assumed): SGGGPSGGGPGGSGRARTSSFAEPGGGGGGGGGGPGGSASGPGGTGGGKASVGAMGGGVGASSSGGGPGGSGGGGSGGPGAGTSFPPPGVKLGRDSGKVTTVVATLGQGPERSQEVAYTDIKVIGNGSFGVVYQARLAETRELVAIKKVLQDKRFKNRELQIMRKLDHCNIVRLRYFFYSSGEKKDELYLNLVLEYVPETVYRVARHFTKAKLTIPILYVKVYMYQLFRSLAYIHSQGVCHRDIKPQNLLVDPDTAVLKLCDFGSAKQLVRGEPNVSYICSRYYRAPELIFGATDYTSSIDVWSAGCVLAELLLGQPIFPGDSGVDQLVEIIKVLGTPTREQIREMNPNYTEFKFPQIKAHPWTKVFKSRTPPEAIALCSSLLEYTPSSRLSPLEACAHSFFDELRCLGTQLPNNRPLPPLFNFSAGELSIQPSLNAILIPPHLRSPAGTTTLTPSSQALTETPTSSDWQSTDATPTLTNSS

[9] = target: Glycogen synthase kinase-3 alpha (Homo sapiens) (UniProt P49840); conditions: at 1 µM
[10] = target: Glycogen synthase kinase-3 beta (Homo sapiens) (UniProt P49841); conditions: at 0.1 µM
Chain of Glycogen synthase kinase-3 beta (Homo sapiens) (P49841 whole entry, looked up): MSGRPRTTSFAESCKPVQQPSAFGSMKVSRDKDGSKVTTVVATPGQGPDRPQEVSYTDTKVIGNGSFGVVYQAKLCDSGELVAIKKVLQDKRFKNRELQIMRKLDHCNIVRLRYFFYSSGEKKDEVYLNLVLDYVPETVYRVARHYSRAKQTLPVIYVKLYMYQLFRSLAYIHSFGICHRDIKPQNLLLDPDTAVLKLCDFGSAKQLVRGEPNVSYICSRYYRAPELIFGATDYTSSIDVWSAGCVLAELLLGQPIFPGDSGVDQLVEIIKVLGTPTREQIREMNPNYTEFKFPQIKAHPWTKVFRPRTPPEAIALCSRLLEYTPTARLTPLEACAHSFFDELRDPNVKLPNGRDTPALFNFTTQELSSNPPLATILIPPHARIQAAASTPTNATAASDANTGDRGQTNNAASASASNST

[11] = target: Glycogen synthase kinase-3 beta (Homo sapiens) (UniProt P49841); conditions: at 1 µM
[12] = target: Homeodomain-interacting protein kinase 1 (Homo sapiens) (UniProt Q86Z02); conditions: at 0.1 µM
Chain of Homeodomain-interacting protein kinase 1 (Homo sapiens) (Q86Z02 whole entry, looked up): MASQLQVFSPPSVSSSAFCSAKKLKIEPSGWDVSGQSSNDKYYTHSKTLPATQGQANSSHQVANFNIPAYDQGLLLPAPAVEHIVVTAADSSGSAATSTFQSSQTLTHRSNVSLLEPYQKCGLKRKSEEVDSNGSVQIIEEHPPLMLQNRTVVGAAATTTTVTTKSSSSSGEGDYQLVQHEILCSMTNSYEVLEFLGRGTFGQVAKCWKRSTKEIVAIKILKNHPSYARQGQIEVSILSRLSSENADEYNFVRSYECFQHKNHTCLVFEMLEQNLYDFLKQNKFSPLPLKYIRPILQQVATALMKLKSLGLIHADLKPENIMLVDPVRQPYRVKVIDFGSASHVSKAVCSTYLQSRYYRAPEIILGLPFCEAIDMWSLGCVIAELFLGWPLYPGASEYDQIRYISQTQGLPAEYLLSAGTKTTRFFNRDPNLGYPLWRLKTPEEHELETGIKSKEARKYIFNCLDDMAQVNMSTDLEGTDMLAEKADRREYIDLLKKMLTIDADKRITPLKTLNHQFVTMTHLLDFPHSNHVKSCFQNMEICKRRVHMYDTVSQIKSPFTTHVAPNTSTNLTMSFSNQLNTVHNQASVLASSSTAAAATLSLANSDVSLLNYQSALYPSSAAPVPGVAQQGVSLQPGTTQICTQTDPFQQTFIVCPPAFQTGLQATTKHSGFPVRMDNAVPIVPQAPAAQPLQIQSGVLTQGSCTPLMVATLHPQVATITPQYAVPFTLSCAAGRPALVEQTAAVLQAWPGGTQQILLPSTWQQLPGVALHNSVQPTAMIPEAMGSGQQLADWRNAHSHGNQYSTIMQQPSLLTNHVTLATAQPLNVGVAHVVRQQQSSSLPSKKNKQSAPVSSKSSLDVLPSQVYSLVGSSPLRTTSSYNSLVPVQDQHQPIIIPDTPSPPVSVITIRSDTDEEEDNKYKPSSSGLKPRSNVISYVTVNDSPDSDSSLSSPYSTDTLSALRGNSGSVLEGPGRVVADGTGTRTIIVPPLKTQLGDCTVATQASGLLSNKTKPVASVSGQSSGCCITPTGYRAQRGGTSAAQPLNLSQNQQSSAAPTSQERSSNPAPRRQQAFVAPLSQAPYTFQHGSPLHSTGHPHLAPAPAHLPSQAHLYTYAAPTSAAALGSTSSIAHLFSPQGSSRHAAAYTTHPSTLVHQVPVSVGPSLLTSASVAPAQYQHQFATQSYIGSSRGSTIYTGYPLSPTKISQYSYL

[13] = target: Homeodomain-interacting protein kinase 1 (Homo sapiens) (UniProt Q86Z02); conditions: at 1 µM
[14] = target: T2, Homeodomain-interacting protein kinase 4 (Homo sapiens) (UniProt Q8NE63); conditions: at 0.1 µM
T2 sequence (whole entry): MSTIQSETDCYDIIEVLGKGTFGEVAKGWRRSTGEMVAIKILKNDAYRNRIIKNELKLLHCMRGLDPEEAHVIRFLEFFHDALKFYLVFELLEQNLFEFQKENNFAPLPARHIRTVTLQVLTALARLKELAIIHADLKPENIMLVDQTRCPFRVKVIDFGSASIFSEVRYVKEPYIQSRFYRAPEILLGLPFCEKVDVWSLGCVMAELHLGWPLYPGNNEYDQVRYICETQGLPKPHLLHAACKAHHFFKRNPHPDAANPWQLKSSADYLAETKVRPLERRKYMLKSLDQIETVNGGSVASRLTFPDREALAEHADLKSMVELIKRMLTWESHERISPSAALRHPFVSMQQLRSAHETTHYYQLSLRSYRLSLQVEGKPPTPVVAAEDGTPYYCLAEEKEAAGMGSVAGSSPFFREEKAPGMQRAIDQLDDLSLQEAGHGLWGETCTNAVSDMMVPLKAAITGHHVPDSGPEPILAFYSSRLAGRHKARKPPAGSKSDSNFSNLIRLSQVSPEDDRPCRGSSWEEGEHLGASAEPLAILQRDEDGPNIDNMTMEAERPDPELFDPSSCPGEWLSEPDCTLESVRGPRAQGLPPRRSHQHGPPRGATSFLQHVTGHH

[15] = target: T2, Homeodomain-interacting protein kinase 4 (Homo sapiens); conditions: at 1 µM
[16] = target: Mitogen-activated protein kinase 9 (Homo sapiens) (UniProt P45984); conditions: at 0.1 µM
Chain of Mitogen-activated protein kinase 9 (Homo sapiens) (P45984 whole entry, looked up): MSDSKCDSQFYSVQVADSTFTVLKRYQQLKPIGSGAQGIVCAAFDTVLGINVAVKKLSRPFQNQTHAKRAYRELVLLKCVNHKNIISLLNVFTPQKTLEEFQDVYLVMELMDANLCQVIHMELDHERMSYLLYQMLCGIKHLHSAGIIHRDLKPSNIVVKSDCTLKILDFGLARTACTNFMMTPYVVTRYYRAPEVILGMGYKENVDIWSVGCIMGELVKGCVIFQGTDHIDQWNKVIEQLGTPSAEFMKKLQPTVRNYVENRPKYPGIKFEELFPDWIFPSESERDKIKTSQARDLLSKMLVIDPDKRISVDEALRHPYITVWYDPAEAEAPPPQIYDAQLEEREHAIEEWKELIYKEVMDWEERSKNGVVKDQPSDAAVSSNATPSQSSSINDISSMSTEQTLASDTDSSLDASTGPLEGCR

[17] = target: Mitogen-activated protein kinase 9 (Homo sapiens) (UniProt P45984); conditions: at 1 µM
[18] = target: Mitogen-activated protein kinase 1 (Homo sapiens) (UniProt P28482); conditions: at 0.1 µM
Chain of Mitogen-activated protein kinase 1 (Homo sapiens) (P28482 whole entry): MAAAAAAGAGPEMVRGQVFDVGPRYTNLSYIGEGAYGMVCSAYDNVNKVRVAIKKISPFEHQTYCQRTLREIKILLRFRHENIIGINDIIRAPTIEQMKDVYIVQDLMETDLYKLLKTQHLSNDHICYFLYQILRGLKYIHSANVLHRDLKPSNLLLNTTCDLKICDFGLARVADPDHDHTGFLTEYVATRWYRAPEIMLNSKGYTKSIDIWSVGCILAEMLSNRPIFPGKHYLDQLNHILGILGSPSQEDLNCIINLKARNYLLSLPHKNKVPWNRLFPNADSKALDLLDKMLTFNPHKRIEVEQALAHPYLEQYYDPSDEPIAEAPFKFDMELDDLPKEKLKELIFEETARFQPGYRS

[19] = target: Mitogen-activated protein kinase 1 (Homo sapiens) (UniProt P28482); conditions: at 1 µM
[20] = target: Mitogen-activated protein kinase 3 (Homo sapiens) (UniProt P27361); conditions: at 0.1 µM;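 also: each value is a mean inhibition figure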
Chain of Mitogen-activated protein kinase 3 (Homo sapiens) (P27361 whole entry): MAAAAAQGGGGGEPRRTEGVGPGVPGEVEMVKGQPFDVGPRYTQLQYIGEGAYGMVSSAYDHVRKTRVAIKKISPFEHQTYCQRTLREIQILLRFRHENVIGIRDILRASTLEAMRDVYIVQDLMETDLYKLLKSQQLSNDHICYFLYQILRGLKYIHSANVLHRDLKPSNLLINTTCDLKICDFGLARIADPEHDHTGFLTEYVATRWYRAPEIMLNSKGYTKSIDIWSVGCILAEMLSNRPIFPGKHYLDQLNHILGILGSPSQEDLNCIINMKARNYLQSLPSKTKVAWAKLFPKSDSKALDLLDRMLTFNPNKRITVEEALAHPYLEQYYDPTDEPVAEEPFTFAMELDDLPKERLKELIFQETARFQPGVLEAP

Chain of Dual specificity protein kinase CLK3 (Homo sapiens) (P49761 whole entry, looked up): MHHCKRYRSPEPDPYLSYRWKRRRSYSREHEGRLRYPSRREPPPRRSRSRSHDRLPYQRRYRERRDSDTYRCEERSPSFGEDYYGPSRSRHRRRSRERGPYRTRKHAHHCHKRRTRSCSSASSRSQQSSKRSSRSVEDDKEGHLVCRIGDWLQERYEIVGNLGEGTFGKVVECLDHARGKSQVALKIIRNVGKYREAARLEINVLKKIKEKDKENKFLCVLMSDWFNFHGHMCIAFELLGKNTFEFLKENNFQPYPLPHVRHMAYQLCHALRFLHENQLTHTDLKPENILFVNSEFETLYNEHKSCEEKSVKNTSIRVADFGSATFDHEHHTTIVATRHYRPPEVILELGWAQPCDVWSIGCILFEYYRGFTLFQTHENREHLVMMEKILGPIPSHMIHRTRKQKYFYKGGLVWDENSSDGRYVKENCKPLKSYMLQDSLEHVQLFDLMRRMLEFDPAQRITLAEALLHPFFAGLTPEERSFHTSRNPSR

Structure (SMILES)	inhibition [1]	inhibition [2]	inhibition [3]	inhibition [4]	inhibition [5]	inhibition [6]	inhibition [7]	inhibition [8]	inhibition [9]	inhibition [10]	inhibition [11]	inhibition [12]	inhibition [13]	inhibition [14]	inhibition [15]	inhibition [16]	inhibition [17]	inhibition [18]	inhibition [19]	inhibition [20]
N#Cc1ccc2c(-c3ccnc(NC4CC4)n3)c(-c3ccc(F)cc3)nn2c1	-0.84%	1.91%	0.14%	-0.4%	-2.94%	0.64%	-0.6%	5.27%	24.3%	8.49%	45.1%	-2.11%	0.75%	-0.93%	-1.01%	17.2%	71.1%	1.33%	4.26%	0.07%
Cn1c(-c2nonc2N)nc2cnccc21	7.43%	25.1%	69.3%	11.7%	51.4%	2.37%	10.1%	10.1%	52.1%	5.71%	41.6%	0.83%	13.9%	0.63%	4.4%	0.7%	4.16%	-1.97%	2.95%	0.55%
COc1cccc(Nc2nccc(-c3cnn4ncccc34)n2)c1	65.3%	77.4%	88.3%	81.5%	90%	5.88%	37.6%	60.7%	79.5%	59.7%	79%	88.9%	92.6%	56.4%	87.3%	9.47%	46.2%	2.75%	26.5%	1.68%
CNC(=O)c1sc(-n2cnc3cc(OC)c(OC)cc32)cc1OCc1ccccc1C(F)(F)F	-0.08%	1.4%	2.18%	-0.95%	0.23%	2.15%	1.34%	2.13%	5.93%	1.12%	3.56%	-0.45%	-1.76%	1.98%	7.08%	2.65%	4.22%	5.45%	6.09%	3.11%
CN1CCN(Cc2ccc(-c3cc4ncnc(Nc5ccc(OCc6cccc(F)c6)c(Cl)c5)c4s3)o2)CC1	0.78% and 2.08%	2.29% and 3.65%	3.25% and 6.67%	-1.48% and 1.67%	-0.65% and 3.95%	2.17% and 3.19%	1.22% and 4.53%	4.34% and 12.6%	3.93% and 13.7%	2.82% and 10.6%	4.12% and 11.3%	-3.31% and 2.8%	0.3% and 2.78%	-0.43% and 2.01%	0.76% and 4.59%	0.58% and 7.12%	2.65% and 8.42%	9.37% and 6.21%	4.78% and 9.62%	2.39% and 7.04%
Cc1cc(O)cc(C)c1/C=C/c1cncc(C(N)=O)c1	3.45%	2.36%	6.61%	0.87%	2.81%	1.62%	3.99%	1.54%	4.08%	1.76%	1.95%	0.55%	3.38%	0.22%	1.54%	1.69%	2.53%	1.25%	2.53%	0.31%
CC1=C(C(=O)Nc2ccc3[nH]ncc3c2)C(c2ccc(F)cc2)N=C(c2ccc(C(F)(F)F)nc2)N1 (stereo not drawn)	2.08%	1.92%	2.39%	1.23%	1.37%	1.37%	1.27%	1.54%	4.37%	1.95%	4.71%	0.16%	2.28%	0.68%	1.53%	1.61%	4.98%	-1.73%	3.17%	1.81%
CCN1CCC(C(=O)Nc2n[nH]c3nnc(-c4cccc(F)c4F)cc23)CC1	0.77%	14.4%	61%	12.9%	54.3%	-0.03%	2.26%	85.3%	89.9%	80.9%	88.7%	-1.08%	2.33%	0.85%	4.09%	-0.81%	1.88%	-0.1%	0.83%	-2.77%
CS(=O)(=O)Nc1ccc(-c2cc(-c3ccccc3)cc(C(N)=O)c2N)cc1	-0.57%	0.57%	4.13%	0.32%	1.12%	0.61%	2.18%	1.48%	3.56%	0.94%	3.26%	-3.53%	2.26%	0.57%	2.28%	0.94%	1.19%	4.56%	2.91%	2.82%
NS(=O)(=O)c1ccc(N/N=C2\C(=O)Nc3ccc(C(=O)NCc4ccncc4)cc32)cc1	3.91%	2.11%	9.79%	1.01%	11.3%	2.69%	8.09%	35.3%	75.7%	38.4%	77.1%	10.9%	42.5%	12.2%	45.9%	2.55%	8.96%	14.9%	55.3%	5.64%
COc1ccccc1-c1cc(/C=C2\C(=O)Nc3ncc(Br)cc32)cc(Br)c1O	9.88%	2.51%	11.2%	0.86%	4.16%	3.68%	4.79%	4.73%	10%	5.17%	8.88%	0.74%	7.53%	0.6%	10.9%	3.44%	8.54%	3.26%	4.68%	4.03%
OCCCNc1nccc(-c2c(-c3ccc(F)cc3)nn3cc(C(F)(F)F)ccc23)n1	0.7%	1.47%	6.36%	1.89%	3.86%	2.33%	3.97%	7.04%	18.2%	8.01%	31.2%	-0.49%	3.61%	3.13%	6.59%	14.8%	59.7%	1.24%	7.07%	1.68%
Nc1nccc(-c2c(-c3ccc(F)cc3)ncn2C2CCNCC2)n1	1.14% and 2.38%	0.55% and 2.23%	3.87% and 4.35%	2.09% and 2.37%	5.26% and 3.56%	-3.5% and -0.2%	1.66% and -0.95%	0.13% and 1.29%	2.91% and 3.54%	-1.49% and 2.54%	2.45% and 5.63%	-0.66% and 2.64%	7.61% and 4.5%	0.4% and 1.82%	8.1% and 1.64%	–	–	-4.78%	0.6% and 1.9%	-1.7% and 0.12%
COc1cc(N2CCN(C(C)C)CC2)ccc1Nc1nc(Nc2cccc(F)c2C(=O)O)c2cc[nH]c2n1	7.82%	5.55%	23%	5.54%	32.6%	2.88%	4.2%	5%	6.33%	3.95%	6.19%	4.97%	23.6%	5.89%	22.7%	26.4%	72.5%	5.18%	6.34%	5.83%
